HepG2 viability – HepG2 cytotoxicity, counter-screen for TGF-b inhibitors | HepG2 CAGA-GFP viability, ATP luminescence, 18 h | Potency, µM (titrated, usually from 46.1 µM), usual class: cytotoxic | actives 0.76% (n = 410,000)
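CellTiter-Glo luminescence gave cytotoxicity after 18 hours at 37 degrees C. The cells were HepG2 CAGA-GFP in 1% FBS DMEM, stimulated with 500 pg/mL TGF-beta after compound addition. %Activity was normalised to no-cell wells (complete cell-killing) and DMSO (no toxicity), and curves were fitted and classified.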
TGFb inhibitor – blocks TGF-b signaling; HepG2 CAGA-GFP TGF-b/SMAD3 reporter, GFP fluorescence, 18 h; TGF-beta stimulated, 500 pg/mL final; Potency, µM (series often up to 46.1 µM), most hits filed as inhibitors; actives 1.2% (n = 410,000); further: nearly all actives have a fitted effect of over 65% in size
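Inhibition of TGF-beta-driven CAGA-GFP reporter expression in HEPG2 cells is measured by cellular GFP fluorescence after 18 h stimulation with 500 pg/mL recombinant TGF-beta in 1% FBS medium at 37 degrees C.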
TDP1 cell CPT – growth inhibition of DT40 Tdp1-/-;hTDP1 cells with camptothecin (screen for TDP1 inhibitors); AID 686979; chicken DT40 Tdp1-/-;hTDP1 cells + 20 nM CPT, ATP luminescence, 48 h; Potency, µM (doses to about 46.2 µM), most hits filed as inhibitors; actives 12% (n = 420,000); further: nearly all actives have a fitted effect of over 55% in size
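Chicken DT40 Tdp1-/- cells stably complemented with human TDP1 were seeded at 400 cells/well in medium containing 20 nM camptothecin, exposed to pin-transferred compounds, and grown at 37 °C for at least 48 hr. Viability was read as ATP luminescence.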
IL1B secr inh – inhibitors of inflammasome signaling (IL-1 beta secretion). AID 743279. THP-1 LPS/ATP IL-1B secretion, AlphaLISA, 16 h; hits give low values. activity change, % at 57.5 µM. actives 4.7% (n = 360,000); in the data active means activity change below about -50%; inconclusive means mostly about -30% to -49%
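Secreted IL-1B measured by AlphaLISA bead assay after 16 h compound exposure of THP-1 cells; compounds (final up to 57.5 uM) added 1 h before LPS (250 ng/mL) and ATP (1.25 mM) stimulation; lower signal means less secretion.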
TDP1 block – TDP1 (human) enzyme inhibition; Q9NUW8; recombinant TDP1, AlphaScreen DNA substrate cleavage; Potency, µM (highest dose often 130 µM), actives largely listed as inhibitors; actives 0.28% (n = 350,000); further: nearly all actives have a fitted effect of over 40% in size
Target sequence (Q9NUW8 whole entry, looked up): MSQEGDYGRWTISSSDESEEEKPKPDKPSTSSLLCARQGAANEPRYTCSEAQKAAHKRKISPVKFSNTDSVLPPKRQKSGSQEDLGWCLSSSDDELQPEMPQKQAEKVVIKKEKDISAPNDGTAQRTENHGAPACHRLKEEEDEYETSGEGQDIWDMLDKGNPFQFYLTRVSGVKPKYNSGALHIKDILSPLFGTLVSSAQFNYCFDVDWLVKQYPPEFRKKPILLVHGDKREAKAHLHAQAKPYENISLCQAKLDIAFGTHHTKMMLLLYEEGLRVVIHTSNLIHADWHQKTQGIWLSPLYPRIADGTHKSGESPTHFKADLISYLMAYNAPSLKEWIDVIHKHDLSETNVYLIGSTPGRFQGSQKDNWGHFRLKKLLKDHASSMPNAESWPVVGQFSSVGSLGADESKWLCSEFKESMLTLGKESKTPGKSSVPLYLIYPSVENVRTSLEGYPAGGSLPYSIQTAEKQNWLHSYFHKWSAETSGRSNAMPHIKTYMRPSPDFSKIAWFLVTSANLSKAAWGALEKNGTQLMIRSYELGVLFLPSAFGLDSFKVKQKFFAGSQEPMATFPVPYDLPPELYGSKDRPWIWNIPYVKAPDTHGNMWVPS
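Steps: enzyme plus compound, 15 min RT; add biotin/phosphotyrosine-FITC oligonucleotide (15 nM final), react 5 min; add donor/acceptor beads (10 ug/ml final), 10 min; read AlphaScreen. Tdp1 at 1 nM final.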
DT40 TDP1 no CPT – qHTS for Inhibitors of human tyrosyl-DNA phosphodiesterase 1 (TDP1): qHTS in cells in absence of CPT; DT40 Tdp1-/- hTDP1 cells, no CPT, ATP luminescence, 48 h; Potency, µM (titrated, usually from 46.2 µM), actives largely listed as inhibitors; actives 15% (n = 420,000); further: nearly all actives have a fitted effect of over 55% in size
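Growth of hTDP1-complemented DT40 Tdp1-knockout cells is measured by ATP luminescence after at least 48 hr compound exposure at 37 °C, with DMSO substituting for the 20 nM CPT used in the parallel screen.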
Hits are given with their value; n = inactive; u = inconclusive; x = no result shown. A selection: hits, their analogues and other compounds. The true share with any hit is near 19%. Unless noted, the call rests on the fitted dose curve; in most records, active means well fitted curve in the direction sought with a large enough effect; inconclusive means small, poorly fitted or top-dose-only effect, or another doubt; inactive means no such curve, though single readings can be large; an effect the other way counts as inactive or inconclusive.

SMILES | HepG2 viability | TGFb inhibitor | TDP1 cell CPT | IL1B secr inh | TDP1 block | DT40 TDP1 no CPT
O=C(Nc1c2c(nc3ccccc13)CCCC2)c1ccccc1Cl | n | u | n | n | n | n
CSCc1nnc(NC(=O)c2ccc(S(=O)(=O)N(C)C)cc2)o1 | n | n | u | n | n | u
Cc1ccccc1Nc1oc(-c2ccccc2)nc1CCc1ccccc1 | x | x | x | x | n | x
O=C(CN1C(=O)NC2(CCOc3ccccc32)C1=O)NCCc1ccc(F)cc1 (centres undefined) | n | n | n | n | n | n
CCN(Cc1ccccc1)C(=O)c1cc(-c2ccccc2)n[nH]1 | n | n | u | x | n | u
CC(C)NC(=O)N1CCC2(CC1)CCN(S(=O)(=O)c1ccccc1)CC2 | x | x | n | x | x | n
Cc1cc(C)c(NC(=O)CSc2nnc3[nH]c(=O)cc(C)n23)c(C)c1 | n | n | n | x | n | n
COc1ccc(S(=O)(=O)N(CC(=O)NCCSc2ccccc2)c2ccc(Cl)cc2)cc1 | n | n | 16µM | x | x | 12µM
CCOC(=O)c1c(Nc2cccc(O)c2)nnc(-c2ccccc2)c1-c1ccccc1 | n | u | u | x | x | 23.1µM
Cc1cc(N/N=C/c2ccc(O)cc2O)nc(-c2ccccc2O)n1 | n | u | u | -77.3 | n | u
O=C1CC(SC(=Nc2ccccc2)Nc2ccccc2)C(=O)N1c1ccc(Cl)c(Cl)c1 (centres undefined) | n | n | u | u | n | 18.4µM
Cc1onc(-c2ccccc2Cl)c1C(=O)O/N=C(\N)c1ccccc1 | n | n | u | -75 | n | u
O=C(CC(C(=O)O)n1ccnc1)c1ccc(Cl)cc1 (centres undefined) | n | n | 7.1µM | x | x | 7.1µM
CC(OC(=O)C1CCN(S(=O)(=O)c2ccc(F)cc2)CC1)C(=O)NC1CCCCC1C (centres undefined) | n | u | n | n | x | n
O=C(NCCC1CCCCN1S(=O)(=O)c1ccccc1)C(=O)Nc1ccccc1F (centres undefined) | n | n | 18µM | n | x | 23µM
Cc1ccc(S(=O)(=O)Nc2cccc(S(=O)(=O)N3CCCC3)c2)cc1C | n | n | u | n | n | u
O=C1CC(c2cccc(O)c2)c2c(nc(SCc3ccccc3F)[nH]c2=O)N1 (centres undefined) | 7.08µM | n | n | x | n | n
O=C1c2cccc3cccc(c23)C(=O)N1c1ccc(O)cc1 | n | n | n | n | n | n
O=c1cc(-c2ccc(O)cc2)oc2ccccc12 | n | n | u | n | x | u
CCOC(=O)CSc1nc(-c2ccccn2)ncc1OC | n | n | 8.2µM | n | n | 4.61µM
COc1cc(-c2nc(CN3CCCCC3CCNC(C)=O)c(C)o2)ccc1F (centres undefined) | n | n | n | n | n | n
Cc1nnc(NC(=O)C2CC(=O)N(c3ccc4c(c3)OCCO4)C2)s1 (centres undefined) | n | n | n | n | n | n
CCOc1ccc(NC(=O)c2cc3cc4cc(OC)ccc4nc3s2)cc1 | n | n | n | x | n | 4.61µM
CCc1cc(-c2n[nH]c(C)c2-c2nc(C)cs2)c(O)cc1OC | n | n | n | -78 | x | n
COCCn1c(SCC(=O)c2ccc(OC)cc2)nc2cc(C(=O)NC3CCCC3)ccc2c1=O | n | n | n | x | n | n
SMILES | HepG2 viability | TGFb inhibitor | TDP1 cell CPT | IL1B secr inh | TDP1 block | DT40 TDP1 no CPT
CC(C)c1ccc(CNC(=O)C2CCCN2S(=O)(=O)c2ccccc2)cc1 (centres undefined) | n | u | u | n | x | 12µM
O=S(=O)(NCCCN1CCOCC1)c1ccc(Cl)s1 | n | n | u | n | n | 23.1µM
COc1cc(OC)cc(C(=O)Nc2ccc3nc4c(c(Nc5ccc(OC)c(OC)c5)c3c2)CCCC4)c1 | 16µM | 13µM | 4.1µM | x | n | 23µM
COc1ccc(-n2c(=O)c3sc4ccccc4c3n(Cc3ccccc3)c2=O)cc1 | n | n | u | x | n | n
CCOc1ncccc1C(=O)NCCCSc1ccccc1 | n | n | n | n | x | u
CCc1cc(CNC(=O)c2ccc(OC3CCN(CCc4ccccc4)CC3)cc2)on1 | n | n | u | n | 14.1µM | n
CCCn1c(SCc2nc(-c3ccc(OC)cc3OC)no2)nnc1-c1ccc(Cl)cc1 | n | u | 21µM | x | n | 26µM
Cc1nc(-c2ccccc2)c(Cc2ccccc2O)c(=O)[nH]1 | n | u | 5.8µM | n | x | 5.17µM
CCCCNC(=O)c1nc(-c2ccncc2)oc1-c1ccc(OC(F)(F)F)cc1 | x | x | n | n | x | n
Cc1cc(OCC(=O)Nc2ccc(N3CCN(C(=O)c4ccco4)CC3)cc2)cc(C)c1Cl | n | u | 9.2µM | n | n | 10µM
O=C(/C=C/c1ccc(O)c(O)c1)OC1C[C@](O)(C(=O)O)C[C@@H](O)[C@H]1O (some centres undefined) | x | x | x | x | n | x
CCCn1c(=O)c(C(=O)NCc2ccccc2)c(O)c2ccccc21 | n | n | u | n | x | u
COc1ccccc1NC(=O)CN1C(=O)CC(C)S(=O)(=O)c2ccccc21 (centres undefined) | n | n | n | n | n | n
Cc1cc(NC(=O)C2CCN(S(=O)(=O)c3ccc4[nH]c(=O)oc4c3)CC2)ccc1Br | n | u | u | x | n | u
CCc1nc2ccc(C(=O)Nc3ccc(C(N)=O)cc3)cn2c1N(C)CCC(C)C | n | u | 18µM | n | x | 23µM
COc1ccc2[nH]c3c4c(ccc3c2c1)C(=O)C=CC4=O | n | 14µM | 0.23µM | -77 | n | 0.26µM
Cc1cccc(-c2nc(SCc3cc(=O)c4c(C)cc(C)cc4[nH]3)n[nH]2)c1 | n | u | u | x | n | u
Cn1[nH]cc(C=NC(N)=O)c1=O | n | n | n | n | x | n
O=C(CCCn1c(=O)c2ccccc2n(Cc2cccc(Cl)c2)c1=O)NCCc1ccc(Cl)cc1 | n | n | u | x | n | 18.4µM
COCCn1c(=O)c(-c2ccc(Cl)cc2)nc2cncnc21 | x | x | n | x | x | n
O=C(/C=C/c1c(F)cccc1Cl)c1ccc(F)cc1 | 15.8µM | u | 20.6µM | n | n | 25.9µM
FC(F)C(F)(F)Oc1cccc(Nc2nccn3c(-c4cc(C(F)(F)F)cc(C(F)(F)F)c4)cnc23)c1 | n | n | u | n | x | u
Cc1ccc2oc(C(=O)N(C)Cc3ccc(C)o3)c(C)c2c1 | n | n | 8.2µM | n | n | 16.4µM
